In PubChem BioAssay AID485346 (Sanford-Burnham Center for Chemical Genomics, 2010) one finds inhibition data, which are given here for 86 compounds.

For orientation: inhibition means the drop in the measured response relative to a control, in per cent.

Out of some 330,000 compounds screened, about 10,000 (3%) were called active.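 The calls were made as follows: active = inhibition of at least 50% at 8 µM in the primary screen; inactive = the rest.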 Shown is part of a subset that was picked to be rich in actives.

For this assay, the target named is Protein Mdm4 (Homo sapiens) + E3 ubiquitin-protein ligase Mdm2 (Homo sapiens) (UniProt O15151+Q00987). The assay is described as follows: inhibitors of human Mdm2-MdmX association, primary screen, cell-based, luminescence, split luciferase, SaOS-2, uHTS (AID 485346). As to conditions: SaOS-2 split-luciferase Mdm2/MdmX complementation, at 8 µM, hits give high values.
Chain of Protein Mdm4 (Homo sapiens) + E3 ubiquitin-protein ligase Mdm2 (Homo sapiens) (O15151 whole entry, looked up): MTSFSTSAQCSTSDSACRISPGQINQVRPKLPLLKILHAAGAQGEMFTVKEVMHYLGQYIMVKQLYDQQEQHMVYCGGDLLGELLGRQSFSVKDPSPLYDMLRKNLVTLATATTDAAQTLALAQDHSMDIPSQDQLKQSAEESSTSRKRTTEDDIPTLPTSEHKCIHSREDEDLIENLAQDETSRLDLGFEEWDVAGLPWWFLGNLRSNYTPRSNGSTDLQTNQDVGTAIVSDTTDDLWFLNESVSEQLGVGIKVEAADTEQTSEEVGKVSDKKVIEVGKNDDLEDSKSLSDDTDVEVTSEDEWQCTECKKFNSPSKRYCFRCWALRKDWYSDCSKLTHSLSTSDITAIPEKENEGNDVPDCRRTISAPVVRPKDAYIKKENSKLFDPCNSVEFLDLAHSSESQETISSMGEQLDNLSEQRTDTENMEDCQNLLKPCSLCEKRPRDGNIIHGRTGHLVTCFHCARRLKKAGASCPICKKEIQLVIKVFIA
Chain of Protein Mdm4 (Homo sapiens) + E3 ubiquitin-protein ligase Mdm2 (Homo sapiens) (Q00987 whole entry, looked up): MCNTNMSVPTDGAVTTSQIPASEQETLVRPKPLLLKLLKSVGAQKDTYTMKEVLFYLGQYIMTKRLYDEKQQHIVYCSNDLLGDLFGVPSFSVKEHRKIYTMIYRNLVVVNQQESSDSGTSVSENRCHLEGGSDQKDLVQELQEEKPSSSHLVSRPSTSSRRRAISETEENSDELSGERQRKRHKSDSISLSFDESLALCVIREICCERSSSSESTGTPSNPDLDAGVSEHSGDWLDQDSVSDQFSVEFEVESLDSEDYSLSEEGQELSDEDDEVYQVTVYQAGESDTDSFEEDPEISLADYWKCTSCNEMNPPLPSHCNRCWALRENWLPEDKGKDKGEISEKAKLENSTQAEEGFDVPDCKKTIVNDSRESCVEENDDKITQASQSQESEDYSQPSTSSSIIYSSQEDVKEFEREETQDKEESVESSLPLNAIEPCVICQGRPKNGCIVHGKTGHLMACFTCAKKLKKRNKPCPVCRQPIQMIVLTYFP
For `O=C(CNC(=O)C12CC3CC(CC(C3)C1)C2)OCC(=O)N1CCCCC1`, the inhibition was 19.2% (inactive).

Consider `COc1cc2[nH]c(=S)n(CCN3CCCCC3C)c(=O)c2cc1OC` (stereo unspecified), for which the inhibition was 39.9% (inactive).

As to `Oc1ccccc1CN1CCN(C(c2ccccc2)c2ccccc2)CC1`, the inhibition was 19.1% (inactive).

Take `CCCCC(c1nnnn1CS(=O)(=O)c1ccc(C)cc1)N1CCC(C(N)=O)CC1` (stereo unspecified): the inhibition was 20% (inactive).

Turning to `O=C(Cn1ccc2cc(S(=O)(=O)N3CCCC3)ccc21)NCc1ccccc1`, the inhibition was 12.6% (inactive).

Consider `COc1cc(/C=N/NC(=O)c2cc(-c3ccccc3C)nc3ccccc23)cc(OC)c1O`, for which the inhibition was -4.47% (inactive).

As to `O=C(Nc1cc(C(F)(F)F)ccc1Cl)C(=O)N1CCCCC1`, the inhibition is 4.88% (inactive).

On to `CCOc1ccc2nc(Cl)c(C3CC(c4ccccc4)=NN3C(=O)c3cccs3)cc2c1` (stereo unspecified), for which the inhibition is 95% (active).

On to `COc1cccc(-c2nnc(NC(=O)c3ccc(S(=O)(=O)N(CC(C)C)CC(C)C)cc3)o2)c1`, for which the inhibition is 72.2% (active).

Consider `COc1ccccc1C(=O)NN1C(=O)C2C3C=CC(O3)C2C1=O` (stereo unspecified), for which the inhibition was 14.8% (inactive).

Take `O=C(/C=C/c1ccc(Cl)c([N+](=O)[O-])c1)c1ccc(O)cc1`: the inhibition is 98.7% (active).

For the compound `CCOc1ccc(C(C)C)cc1S(=O)(=O)n1nc(C)cc1C`, the inhibition was 13.1% (inactive).

For `COc1ccccc1NC(=O)CCCc1c[nH]c2ccccc12`, the inhibition is -3.5% (inactive).

Consider `Brc1ccc(C2=CC(c3ccco3)n3ncnc3N2)cc1` (stereo unspecified), for which the inhibition was 11.6% (inactive).

As to `C[C@H](NC(=O)OC(C)(C)C)c1nnc(SCC(=O)Nc2ccc(Br)cc2)o1`, the inhibition was 18.7% (inactive).

On to `C=C1CCC(N(O)c2cc(C)on2)C(=C)CCC2C1CC2(C)C` (stereo unspecified), for which the inhibition was -8.29% (inactive).

In the case of `CC(=O)c1ccc(OCCCC(=O)Nc2ccc(C)c(S(=O)(=O)N3CCOCC3)c2)cc1`, the inhibition was 13.1% (inactive).

With `CCN(CC)S(=O)(=O)c1ccc2c3c(cccc13)C(=O)S2`, the inhibition is 39.8% (inactive).

Take `C=CC[C@H](CC(=O)N(CCO)Cc1ccccc1)C(=O)N[C@@H](COC(=O)[C@@H](CC=C)Cc1ccc(F)cc1)Cc1ccccc1`: the inhibition is 67.8% (active).

As for `CC1(C)Cc2nc3sc4c(SCC(=O)NC(c5ccccc5)c5ccccc5)ncnc4c3cc2CO1`, the inhibition is 71.8% (active).

In the case of `CCC(c1nnnn1C1CCCC1)N(Cc1cccs1)Cc1cc2cccc(C)c2[nH]c1=O` (stereo unspecified), the inhibition was 56.1% (active).

In the case of `CCOc1ccc(-c2nc(N)ncc2-c2ccccc2OC)c(O)c1`, the inhibition is 11.3% (inactive).

`CCOC(=O)N1CCN(CCC(=O)Nc2cc(OC)ccc2OC)CC1`: the inhibition was -21.2% (inactive).

Regarding `OCC[C@H]1C[C@H](O)[C@@H](O)[C@]2(Cc3ccccc3CO2)O1`, the inhibition is -20.7% (inactive).

On to `Nc1nnn(CC(=O)N/N=C/c2ccccc2)n1`, for which the inhibition was 14.3% (inactive).

Regarding `COc1ccc(C(=O)N2CC3(C)CC2CC(C)(C)C3)cc1OC` (stereo unspecified), the inhibition was 16.7% (inactive).

`Cc1c(NC(=O)Nc2ccccc2Cl)sc(=S)n1C`: the inhibition was -28% (inactive).

Regarding `COCc1cc(C)nc(Nc2cc(C)ccc2C)c1C#N`, the inhibition is 17.9% (inactive).

With `CSc1ncc(Cl)c(C(=O)Nc2cc(C)ccc2C)n1`, the inhibition was -15.6% (inactive).

`O=C(NCc1nnc(SCC(=O)N2CCCCCC2)o1)c1ccc(F)cc1`: the inhibition was 10.6% (inactive).

Regarding `CC(C)c1ccc(NC(=O)COC(=O)c2ccc(CN3CCCC3=O)cc2)cc1`, the inhibition is 8.45% (inactive).

As for `COCCn1c(C)cc(C(=O)CN2c3cccc4cccc(c34)S2(=O)=O)c1C`, the inhibition was 5.95% (inactive).

For the compound `CCCCNC(=O)C(C)N(CCN(C)C)C(=O)CCCCCN1C(=O)NC(c2ccc(Cl)cc2)C(C(=O)OCc2ccccc2)=C1C` (stereo unspecified), the inhibition is 97.4% (active).

In the case of `Cc1cccc(Nc2nc(-c3ccccc3)cs2)n1`, the inhibition is -222% (inactive).

Turning to `CCNC(=O)COC(=O)/C=C/c1c(C)nn(Cc2cccc(OC)c2)c1Cl`, the inhibition was 11.4% (inactive).

For `Cc1c(C)n(Cc2ccc(Cl)cc2)c2ccc(C(=O)NCCCN3CCOCC3)cc12`, the inhibition is 45.2% (inactive).

Consider `C=CCO/N=C(\C)c1c(O)c(C)c(-c2ccccc2)n(-c2ccccc2)c1=O`, for which the inhibition is 9.07% (inactive).

As for `Cc1ccc(CNC(=O)c2cc(-c3ccccc3C)n(CC3CC(c4cccc([N+](=O)[O-])c4)=NO3)n2)cc1` (stereo unspecified), the inhibition is 26.5% (inactive).

For `Cc1c(C(=O)NCC(c2ccco2)N2CCCC2)oc2ccc(Cl)cc12` (stereo unspecified), the inhibition is 21% (inactive).

With `COc1ccc(-c2nn(C)c(=O)c3ccccc23)cc1CNC(=O)C1CCCCC1`, the inhibition was 13% (inactive).

On to `CCc1ccc(C(CNc2nc(C(F)(F)F)nc3ccccc23)N(C)C)cc1` (stereo unspecified), for which the inhibition is 20.9% (inactive).

With `COc1ccc(NC(=O)NC2CC3CCCC(C2)N3Cc2ccccc2)cc1` (stereo unspecified), the inhibition was 5.4% (inactive).

`CSc1ccccc1NC(=O)COC(=O)CCCOc1ccc(C)cc1`: the inhibition was 2.26% (inactive).

As for `Cc1ccc(-c2cn3cc(C)ccc3n2)cc1`, the inhibition is 89.4% (active).

On to `CCOC(=O)N1CCN(C(=O)C(=O)Nc2sc3c(c2C#N)CC(C)(C)OC3)CC1`, for which the inhibition was 13.5% (inactive).

For `Cc1ccc(N(Cc2cc3ccccc3[nH]c2=O)C(=O)c2cccs2)cc1`, the inhibition is -12.3% (inactive).

Take `CSCCC1NC(=O)N(CC(=O)Nc2cccc(S(=O)(=O)N3CCCCCC3)c2)C1=O` (stereo unspecified): the inhibition is 2.6% (inactive).

Regarding `Cc1ccc(O)c(NC(=S)NC(=O)COc2ccc(Br)cc2)c1`, the inhibition is -6.04% (inactive).

As for `Cc1cc(C)n(-c2ccc(NC(=O)C3CCCCN3C(=O)c3cccs3)cc2)n1` (stereo unspecified), the inhibition was 12% (inactive).

In the case of `Cc1c(NC(=O)CSc2nnc(-c3cccnc3)n2N)c(=O)n(-c2ccccc2)n1C`, the inhibition was -18.9% (inactive).

Turning to `Cc1ccc(-c2csc(NC3OC(=O)c4ccccc43)n2)cc1` (stereo unspecified), the inhibition was 63.6% (active).

Regarding `CC1CCCCC12NC(=O)N(CC(=O)OCc1c(F)cccc1Cl)C2=O` (stereo unspecified), the inhibition is 2.6% (inactive).

For the compound `COC(=O)c1sccc1NC(=S)Nc1ccc(C)cc1`, the inhibition was -1.32% (inactive).

With `CCOc1ccc(/C=C2\SC(=S)N(NC(=O)c3ccncc3)C2=O)cc1OC`, the inhibition is -7.45% (inactive).

`Cc1cc(C)n2nc(C(=O)OCC(=O)N(CCC#N)c3ccc(F)cc3)nc2n1`: the inhibition is 11.4% (inactive).

Regarding `NC(=O)COc1ccc(C23CC4CC(CC(C4)C2)C3)cc1`, the inhibition is -45% (inactive).

Take `COc1ccc(/C=C2\SC(=S)N(CCC(=O)Nc3cccc(C(=O)O)c3)C2=O)cc1OC`: the inhibition is 0.635% (inactive).

On to `COC1=CCC2([N+](=O)[O-])CN(CC(=O)O)CC1([N+](=O)[O-])C2` (stereo unspecified), for which the inhibition was 4.95% (inactive).

Take `CC(=O)N(Cc1cc(=O)[nH]c2ccccc12)c1ccc(C)cc1C`: the inhibition was 15.3% (inactive).

Consider `COc1ccc(N=Cc2c(O)[nH]c3ccccc23)cc1OC`, for which the inhibition is 61.3% (active).

On to `CC[C@@H]1CCCCc2ccccc2[C@@H](C(=O)C[C@H](O)CC(C)=O)OC1=O`, for which the inhibition was 33% (inactive).

For `O=C(NC(Nc1nc2ccc([N+](=O)[O-])cc2s1)(C(F)(F)F)C(F)(F)F)c1ccccc1`, the inhibition is 99.3% (active).

With `COc1ccc2sc(-c3ccccc3OC)c(-c3ccc(OCCN4CCCC4)cc3)c2c1`, the inhibition was 73.2% (active).

With `CCn1c2ccccc2c2cc(NC(=O)COC(=O)c3cc(S(=O)(=O)N4CCCCC4)ccc3Cl)ccc21`, the inhibition is 17.9% (inactive).

With `CCOC(=O)C1CCN(C(=O)C2CCN(S(=O)(=O)CC)CC2)CC1`, the inhibition is 12.2% (inactive).

Consider `COc1ccc(CC(=O)N/N=C(\C)c2ccccn2)cc1`, for which the inhibition was 56.7% (active).

Take `COc1ccc(Cl)cc1NC(=O)NC(C)C(C)(C)C` (stereo unspecified): the inhibition is -21.5% (inactive).

For the compound `O=C(Nc1cccc(Br)c1)c1ccc2snnc2c1`, the inhibition was -3.74% (inactive).

For `COc1ccc(C2(CNC(=O)Cc3ccc(OC)c(OC)c3)CCCC2)cc1`, the inhibition was 10.1% (inactive).

For the compound `O=C(COc1ccccc1F)Nc1nc(-c2ccccn2)cs1`, the inhibition was 72.2% (active).

With `CCOc1ccccc1NC(=O)Cn1nnc(C(=O)NCc2cccs2)c1N`, the inhibition is 61.5% (active).

As for `CCN(c1ccccc1)S(=O)(=O)c1ccc(C(=O)Nc2nccs2)cc1`, the inhibition is -12.4% (inactive).

Take `C=CCN(CC=C)S(=O)(=O)c1ccc(C(=O)Nc2nc3c(s2)CCc2ccccc2-3)cc1`: the inhibition is 58.5% (active).

Regarding `Cc1cc(C(=O)N/N=C/c2ccccn2)c2ccccc2n1`, the inhibition was -15.6% (inactive).

Consider `COc1ccc(CCNC(=O)COC(=O)c2cnc(Cl)c(Cl)c2)cc1`, for which the inhibition was -24.9% (inactive).

Consider `CN(CCOc1ccccc1)C(=O)c1cc(-c2ccco2)nc2ccccc12`, for which the inhibition is 18.2% (inactive).

`CC(=O)NC12CC3CC(C1)CC(C(=O)N1CCN(S(=O)(=O)c4cccs4)CC1)(C3)C2`: the inhibition is 14.8% (inactive).

Take `COC(=O)Cn1nc(-c2ccccc2)c2cc(Cl)ccc21`: the inhibition was 10.1% (inactive).

`O/N=C(\C[n+]1ccccc1)c1ccc(Br)cc1`: the inhibition was 17% (inactive).

Regarding `Cc1cc(C(=O)COC(=O)CNC(=O)c2ccc(F)cc2)c(C)n1Cc1ccco1`, the inhibition is 56.9% (active).

`COc1ccc(C2C(C(C)=O)=C(O)C(=O)N2CCc2c[nH]c3ccccc23)cc1` (stereo unspecified): the inhibition is -16.3% (inactive).

On to `CC(=O)Nc1ccc(S(=O)(=O)NCC(=O)OCc2cc(=O)oc3ccc4ccccc4c23)cc1`, for which the inhibition was -8.78% (inactive).

`Cc1ccc(-c2nc(C)sc2CC(=O)OCC(=O)Nc2c(F)cccc2F)cc1`: the inhibition is 7.55% (inactive).

`CC(=O)Nc1ccccc1NC(=O)c1cc(C)cc(C)c1`: the inhibition is -1.21% (inactive).

Regarding `CSc1nc(N)c(C#N)c(-c2ccccc2Cl)c1C#N`, the inhibition is 58.4% (active).

Regarding `O=C1/C(=C\c2ccccc2Cl)SC(=S)N1CCC(=O)N1CCCc2ccccc21`, the inhibition is 99.5% (active).
